Hits are enriched below; roughly 1.2% of the tested compounds scored in any of these assays.
CIT2 TOR yeast: modulators of TOR pathway CIT2-GFP in S. cerevisiae; 0.065% of 320,000 active; S. cerevisiae CIT2-GFP strain, flow cytometry, 3 h; 100 means same as DMSO wells; GFP response vs DMSO, % at 10 µM;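 active = GFP response relative to DMSO above a set limit, near the screen mean plus 3 SD, cut at about 150% in these data; inconclusive = Fewer than 70 cells measured for a yeast strain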;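 also: ratio of well median GFP fluorescence to mean of DMSO wells on the plate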
MEP2 TOR yeast: yeast TOR pathway MEP2-GFP modulation; GFP response vs DMSO, % at 10 µM; S. cerevisiae MEP2-GFP strain, flow cytometry GFP, 3 h; 100% = DMSO control level; 0.51% of 330,000 active;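 active = GFP response versus DMSO above a set limit, roughly screen mean plus 3 SD, cut at about 180% in these data; inconclusive = fewer than 70 cells counted for a yeast strain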;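 also: median GFP fluorescence of the barcode-gated MEP2-GFP cells per well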
DSG3 Ab inh: inhibitors of pemphigus antibody binding to human desmoglein-3 | P32926 | DSG3-coupled beads, scFv-anti-DSG3-GFP binding, flow cytometry; hits give low values | binding (percent of control), % at 10 µM | 0.48% of 310,000 active;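 active = binding more than 3 SD below its plate's average and above zero; inconclusive = below that plate limit but binding exactly zero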;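 also: hits lower antibody fragment binding to DSG3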
Target sequence (P32926 whole entry, looked up, the tested form may be a part): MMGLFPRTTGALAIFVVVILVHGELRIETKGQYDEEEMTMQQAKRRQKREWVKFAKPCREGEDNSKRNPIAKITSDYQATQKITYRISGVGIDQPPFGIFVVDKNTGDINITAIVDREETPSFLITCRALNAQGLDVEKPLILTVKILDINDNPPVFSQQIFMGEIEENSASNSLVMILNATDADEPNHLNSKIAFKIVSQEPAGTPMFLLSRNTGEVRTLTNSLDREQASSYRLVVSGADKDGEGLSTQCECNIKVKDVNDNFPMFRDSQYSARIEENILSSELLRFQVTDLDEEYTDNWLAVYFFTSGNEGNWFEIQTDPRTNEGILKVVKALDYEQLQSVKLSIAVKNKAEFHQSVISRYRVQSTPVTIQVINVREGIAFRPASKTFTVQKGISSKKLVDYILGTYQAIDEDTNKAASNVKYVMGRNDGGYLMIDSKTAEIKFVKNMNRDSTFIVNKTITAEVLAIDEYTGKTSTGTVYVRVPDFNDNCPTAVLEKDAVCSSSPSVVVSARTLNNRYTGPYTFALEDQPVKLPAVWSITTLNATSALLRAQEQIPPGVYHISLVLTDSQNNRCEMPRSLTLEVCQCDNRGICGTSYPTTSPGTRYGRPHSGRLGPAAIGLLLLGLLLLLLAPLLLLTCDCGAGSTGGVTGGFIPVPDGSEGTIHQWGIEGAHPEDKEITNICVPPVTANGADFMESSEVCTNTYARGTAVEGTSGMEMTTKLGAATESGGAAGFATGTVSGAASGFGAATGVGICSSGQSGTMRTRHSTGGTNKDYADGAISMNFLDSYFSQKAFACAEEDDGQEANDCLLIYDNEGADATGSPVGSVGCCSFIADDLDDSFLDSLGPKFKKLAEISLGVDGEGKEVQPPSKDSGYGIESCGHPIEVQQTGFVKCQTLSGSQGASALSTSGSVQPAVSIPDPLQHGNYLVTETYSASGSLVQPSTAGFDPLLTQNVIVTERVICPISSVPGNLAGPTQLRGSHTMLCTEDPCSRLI
AGP1 TOR yeast: modulators of TOR pathway AGP1-GFP in S. cerevisiae | S. cerevisiae AGP1-GFP multiplex flow cytometry, 3 h; GFP as percent of DMSO wells | GFP response vs DMSO, % at 10 µM | 0.02% of 320,000 active;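 active = GFP response relative to DMSO above a set limit, near screen average plus 3 SD, cut at about 150% in these data; inconclusive = fewer than 70 cells counted for the yeast strain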;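 also: median GFP channel fluorescence of the gated AGP1 strain per well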
RPL19A-GFP yeast: yeast TOR pathway RPL19A-GFP modulation; S. cerevisiae RPL19A-GFP strain, flow cytometry, 3 h; hits give low values; percent response vs DMSO, % at 10 µM; 0.3% of 330,000 active; AID 2025;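 active = percent response vs DMSO below 50%; inconclusive = fewer than 70 events counted for the yeast strain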;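 also: median channel GFP fluorescence of the barcoded RPL19A-GFP strain; lower means less RPL19A-GFP as with rapamycin TOR inhibition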
LAP4 TOR yeast: modulators of TOR pathway LAP4-GFP in S. cerevisiae; 0.34% of 320,000 active; GFP response vs DMSO, % at 10 µM; S. cerevisiae LAP4-GFP multiplex, flow cytometry GFP, 3 h; median GFP as percent of DMSO wells;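 active = GFP response vs DMSO above a set limit, about the screen mean plus 3 SD, cut at about 150% in these data; inconclusive = under 70 cell events counted for the yeast strain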
LAP4 cherry2: yeast LAP4-GFP modulation, second cherry pick. shares compounds with LAP4 TOR yeast. S. cerevisiae LAP4-GFP strain, flow cytometry GFP, 3 h. GFP response vs DMSO, % at 10 µM. 20% of 590 active. AID 2621;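 active = GFP signal as percent of the solvent control above about 150%, meaning raised reporter expression, limit read from the data; inconclusive = fewer than 70 cells counted in the well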
MEP2-GFP pick2: second confirmation of modulators of TOR reporter MEP2-GFP in yeast; 10% of 590 active; shares compounds with LAP4 TOR yeast; GFP response vs DMSO, % at 10 µM; S. cerevisiae MEP2-GFP strain, flow cytometry GFP, 3 h;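 active = GFP signal above 150% of the solvent control wells, that is a rise of more than half; inconclusive = fewer than 70 yeast cells counted in the well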;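 also: median channel GFP fluorescence of all gated yeast cells per well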
RPL19A GFP CP2: reconfirmed modulator of RPL19A-GFP TOR reporter in yeast; shares compounds with LAP4 TOR yeast; S. cerevisiae RPL19A-GFP strain, flow cytometry GFP, 3 h; hits give low values; 100% means same as DMSO wells; GFP response vs DMSO, % at 10 µM; 3% of 590 active;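 active = under 65% GFP response relative to DMSO; inconclusive = yeast strain with under 70 measured events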;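 also: median GFP channel fluorescence per well over the all cells gate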
CIT2-GFP pick2: second confirmation of modulators of TOR reporter CIT2-GFP in yeast | shares compounds with LAP4 TOR yeast | S. cerevisiae CIT2-GFP strain, flow cytometry GFP, 3 h; DMSO control wells read 100% | GFP response vs DMSO, % at 10 µM | 8% of 590 active;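 active = GFP response vs DMSO above about 150%, limit read from the data; inconclusive = fewer than 70 events counted for a yeast strain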;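 also: median green fluorescence per well over all gated yeast cells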
AGP1 GFP CP2: yeast AGP1-GFP TOR reporter modulation, second cherry pick; shares compounds with LAP4 TOR yeast; S. cerevisiae AGP1-GFP strain, flow cytometry GFP, 3 h; percent response vs DMSO, % at 10 µM; 590 tested, under 10 active; AID 2643;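 active = over 150 percent of DMSO response; inconclusive = yeast strain measured with under 70 events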;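 also: median GFP channel fluorescence over all cells without mother daughter split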
Yeast autofluor: compound is autofluorescent in yeast s288c cells | shares compounds with LAP4 TOR yeast | 610 tested, under 10 active | AID 2757 | S. cerevisiae s288c, 520 nm autofluorescence, flow cytometry, 3 h; hits give high values; zero means same as solvent-only cells | fluorescence change (kMESF span) at 33 µM;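 active = fluorescence span over the dose series, or activity score, above about 33, limit read from the data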
s288c autofl DR: TOR screen hit shows autofluorescence in yeast s288c; AID 488829; shares compounds with LAP4 TOR yeast; S. cerevisiae s288c parental, compound autofluorescence, flow cytometry, 3 h; fluorescence change (span) at 33 µM; 110 tested, under 10 active;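 active = fluorescence change span, or the activity score built from it, above 25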
TORC1 bypass gr: compounds blocking wildtype yeast growth but not TORC1 bypass cells; S. cerevisiae BY4741 spot growth rating, 48-72 h; hits give low values; 120 tested, under 10 active; growth rating (0-3) at 30 µM; shares compounds with LAP4 TOR yeast;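 active = growth rating at most 1 for wild type yeast while the TORC1 bypass strain still grows fully, rated 3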
Numbers stand for hits; . = inactive; ? = inconclusive; / = no result shown.

SMILES	CIT2 TOR yeast	MEP2 TOR yeast	DSG3 Ab inh	AGP1 TOR yeast	RPL19A-GFP yeast	LAP4 TOR yeast	LAP4 cherry2	MEP2-GFP pick2	RPL19A GFP CP2	CIT2-GFP pick2	AGP1 GFP CP2	Yeast autofluor	TORC1 bypass gr	others
COc1ccc(CN2C(=O)C(Cc3ccccc3)Nc3ncnc(N4CCc5ccccc5C4)c32)cc1 (configuration not stated)	.	.	/	.	.	.	/	/	/	/	/	/	/
Cc1cc(C2CCCCC2)n(O)c(=O)c1	.	.	.	.	.	192	187	.	.	.	.	.	/
CCCc1cc(=O)oc2cc(C)cc(OCC(=O)NCCN3CCOCC3)c12	.	.	.	.	.	.	/	/	/	/	/	/	/
C=CCN(C(=O)CSc1nc2ccsc2c(=O)n1Cc1ccc(C(=O)O)cc1)c1ccccc1	/	/	.	/	/	/	/	/	/	/	/	/	/
Nc1nc(NCCN2CCOCC2)nc(Nc2cccc(F)c2)c1[N+](=O)[O-]	/	/	/	/	/	/	/	/	/	/	/	/	.	s288c autofl DR=.
O=S(=O)(c1ccccc1F)N1CCC(c2nc3ccccc3[nH]2)CC1	.	.	.	.	.	.	/	/	/	/	/	/	/
Cc1ccc(OCCC(=O)OCC(=O)NC2CCCC(C)C2C)cc1 (configuration not stated)	.	.	/	.	.	.	/	/	/	/	/	/	/
COCCCNc1nc(N)c([N+](=O)[O-])c(Nc2cccc(F)c2)n1	/	/	/	/	/	/	/	/	/	/	/	/	.	s288c autofl DR=.
O=C(NCC1CCCO1)c1ccccc1NS(=O)(=O)c1ccc(Br)s1 (configuration not stated)	/	/	.	/	/	/	/	/	/	/	/	/	/
O=C(N[C@@H](Cc1ccccc1)C(=O)CCl)OCc1ccccc1	.	.	.	.	.	151	.	.	.	.	.	/	/
CCOC(=O)CCS(=O)(=O)c1nc(-c2ccccc2)cc(C(F)(F)F)n1	.	.	.	.	.	185	/	/	/	/	/	.	.	s288c autofl DR=.
Cc1ccc(N=c2ssnc2Cl)cc1	.	.	/	.	.	163	.	.	.	.	.	.	/
CCOC(=O)CSC1=NC(=O)/C(=C\c2ccc(Cl)cc2)S1	.	.	?	.	.	184	/	/	/	/	/	.	.	s288c autofl DR=.
COc1ccc(NC(=O)CCN2C(=O)c3ccccc3C2=O)c(OC)c1	.	.	.	.	.	.	/	/	/	/	/	/	/
COc1cccc(-c2cc(Nc3cc(C)[nH]n3)nc(NCc3ccccc3)n2)c1	/	/	/	/	/	/	/	/	/	/	/	/	.
Cc1cc(C(=O)Nc2nc(-c3ccccn3)cs2)ccc1[N+](=O)[O-]	.	.	.	.	.	160	/	/	/	/	/	.	.	s288c autofl DR=.
CCCS(=O)(=O)c1nnnn1-c1cccc(OC)c1	.	.	.	.	.	204	/	/	/	/	/	.	/
COc1ccc(NC(=O)Cc2ccccc2)cn1	.	.	.	.	.	.	/	/	/	/	/	/	/
O=S(=O)(N[C@H](CO)Cc1ccccc1)c1ccc(Br)cc1F	/	/	.	/	/	/	/	/	/	/	/	/	/
CCCn1c(SCC(=O)Nc2ccc(Cl)cc2F)nc(O)cc1=O	.	.	/	.	.	.	/	/	/	/	/	/	/
COc1ccc(-c2cc3cc(C(=O)O)ccn3c2C(=O)c2ccccc2)cc1	.	.	.	.	.	150.5	/	/	/	/	/	.	/
Nc1nc(NCC2CCCO2)nc(Nc2cccc(F)c2)c1[N+](=O)[O-] (configuration not stated)	.	.	.	.	.	.	/	/	/	/	/	/	.	s288c autofl DR=.
Cc1cccc(C)c1NC(=O)CNC(=O)CCCN1C(=O)c2cccc3cccc(c23)C1=O	414	449	.	182	.	375	.	.	.	.	.	/	/
COc1ccc(CCNC2CC(=O)N(CCc3ccccc3)C2=O)cc1 (configuration not stated)	.	.	.	.	.	.	/	/	/	/	/	/	/

Source: PubChem BioAssay (NMMLSC)
